The values below come from PubChem BioAssay AID1259313 (Sanford-Burnham Center for Chemical Genomics, 2017).

The whole screen tested about 340,000 compounds, of which about 8,500 (2.5%) were called active.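 How the source made its calls: active means melting temperature shift of at least 10% of the positive control shift, at one fixed dose; inactive means the rest.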 Many of the other results were omitted from the sample, so actives are more common in it than they were.

The assay relates to Glutamate receptor ionotropic, NMDA 3A (GRIN3A) ligand-binding domain. Briefly: NR3A LBD thermal stabilization by compounds – biophysical, differential scanning fluorimetry, uHTS, primary screen (AID 1259313). Particulars: at 25 µM, active compounds read high, 0% = protein alone, 100% = glycine-bound protein.
`O=C(NN=Cc1ccccc1O)NN=Cc1ccccc1O`: the Tm shift relative to glycine control is 29.9% (active).
With `CC(=O)N1CCN(C(=O)c2cc(-c3ccc(C)o3)nc3ccccc23)CC1`, the Tm shift relative to glycine control is 40% (active).
Take `COc1cccc(CC2(CO)CCCN(Cc3ccc(OC(F)F)cc3)C2)c1` (centres undefined): the Tm shift relative to glycine control was 25.6% (active).
As to `Nc1cccc(S(=O)(=O)Nc2ccc(SC(F)F)cc2)c1`, the Tm shift relative to glycine control is -8.52% (inactive).
Next, `Cc1c(CN2CCCC(C(=O)c3cccc(Cl)c3)C2)c(=O)n(-c2ccccc2)n1C` (centres undefined): -0.59% (inactive); `CN(CCC#N)c1ncnc2scc(-c3ccccc3)c12`: 10.9% (active); `CC1CN(CC(=O)NC(C)c2ccccc2)CC(C)O1` (centres undefined): -1.03% (inactive).
With `COc1ccc(/C=N/Nc2ccccc2C(=O)O)cc1`, the Tm shift relative to glycine control is -10.2% (inactive).
On to `Cc1cccc(C(=O)Nc2ccc(C(=O)/C=C/c3cccs3)cc2)c1`, for which the Tm shift relative to glycine control was 29.2% (active).
In the case of `Cc1ccc(C2CC(c3cccc(NS(C)(=O)=O)c3)=NN2S(C)(=O)=O)cc1` (centres undefined) it was -1.41% (inactive); in that of `CCOc1ccc(NC(=O)c2ccc(NC(=O)CN3C(=O)C(=O)N(CC(C)C)C3=O)cc2)cc1`, 28.5% (active); in that of `NC(=O)c1oc2ccccc2c1NC(=O)CS(=O)(=O)c1ccccc1`, -2.6% (inactive).
Next, `Cc1ccc2[nH]cc(CCCN3C(=O)c4ccccc4C3=O)c2c1`: -9.79% (inactive).
`Oc1ccc2nc(Cc3ccccc3)[nH]c2c1`: the Tm shift relative to glycine control is -5.45% (inactive).
For the compound `O=C(Nc1ccc(S(=O)(=O)Nc2nccs2)cc1)c1cccc(S(=O)(=O)N2CCOCC2)c1`, the Tm shift relative to glycine control is -7.34% (inactive).
As for `Cc1oc2c(F)c(F)c(F)c(F)c2c1S(=O)(=O)Nc1cccc(C(F)(F)F)c1`, the Tm shift relative to glycine control is 29.7% (active).
Next, `CN(c1ccc(C(=O)N2CCc3ccccc3C2)cc1)S(C)(=O)=O`: -0.88% (inactive).
For `Cc1ccc2nc(-c3ccc(NC(=O)c4cccnc4)cc3)oc2c1`, the Tm shift relative to glycine control was 24% (active).
In the case of `Cc1ccccc1NC(=O)CSc1nc2ccc(Nc3nc(N4CCOCC4)nc(N4CCOCC4)n3)cc2s1` it was -1.11% (inactive).
For `CCOC(=O)c1ccc(NC(=O)c2nc[nH]c2C(=O)NCc2ccccc2)cc1`, the Tm shift relative to glycine control is -1.27% (inactive).
On to `Cc1ccc(N(CC(=O)Nc2cc(C)cc(C)c2)S(=O)(=O)c2cccc3nonc23)cc1`, for which the Tm shift relative to glycine control was -1.49% (inactive).
Next, `COc1ccc(OC)c(C2C3=C(N=c4s/c(=C\c5cccc(O)c5)c(=O)n42)c2ccccc2CC3)c1` (centres undefined): 17.9% (active).
In the case of `CCOc1ccc(NC(=O)Nc2cc(C)ccc2OC)cc1`, the Tm shift relative to glycine control is -2.2% (inactive).
Turning to `COc1ccc(Br)cc1C(=O)NC(=S)Nc1cc(-c2nc3ccccc3[nH]2)ccc1C`, the Tm shift relative to glycine control was 25.9% (active).
On to `CCC(Oc1ccccc1C)C(=O)Nc1ccc(S(=O)(=O)Nc2cc(C)on2)cc1` (centres undefined), for which the Tm shift relative to glycine control is 3.83% (inactive).
Consider `NC(=O)Nc1ccccc1C(=O)NCCc1ccccc1`, for which the Tm shift relative to glycine control was -3.04% (inactive).
In the case of `Cc1ccc(S(=O)(=O)NCCc2nnc3ccc(SCc4cccnc4)nn23)cc1` it was -2.44% (inactive); in that of `C[C@@H](NC(=O)OC(C)(C)C)c1nnc(S(=O)(=O)Cc2ccccc2)o1`, 0% (inactive).
Regarding `O=C(Nn1c(SCc2ccc([N+](=O)[O-])cc2)nc2ccccc2c1=O)c1ccc(F)cc1`, the Tm shift relative to glycine control is 14.8% (active).
`O=C1CCCC2=C1C(c1ccccc1)n1c(s/c(=C/c3cccc(F)c3)c1=O)=N2` (centres undefined): the Tm shift relative to glycine control was 2.84% (inactive).
With `CC(C)(C)NC(=O)COc1ccc(CNc2ccc3[nH]c(=O)[nH]c3c2)cc1`, the Tm shift relative to glycine control was -1.72% (inactive).
As to `COc1cc(C(=S)NC2CCCCC2)ccc1O`, the Tm shift relative to glycine control was -5.68% (inactive).
With `CCC(=O)Nc1cc(C(F)(F)F)ccc1N1CCCC1`, the Tm shift relative to glycine control is 1.55% (inactive).
Regarding `O=C(Nc1ccc(NC(=O)c2ccco2)c(Cl)c1)c1cccc([N+](=O)[O-])c1`, the Tm shift relative to glycine control was 24.7% (active).
On to `Cc1ccc(C)c(NC(=S)NNC(=O)c2csc(C)c2)c1`, for which the Tm shift relative to glycine control is 1.94% (inactive).
For `COc1ccc(CCNC(=O)COC(=O)c2cc(=O)c3ccccc3o2)cc1`, the Tm shift relative to glycine control was -0.35% (inactive).
As for `CC(=O)N1CCN(CC(C)(C)NS(=O)(=O)c2ccc(C)cc2)CC1`, the Tm shift relative to glycine control was 1.96% (inactive).
For `COc1ccc(CCNC(=O)Cc2ccc(C)cc2)cc1OC`, the Tm shift relative to glycine control was -3.8% (inactive).
Consider `Cc1cccc(NC(=O)C2CCN(C(=O)NC3CCCCC3)CC2)c1`, for which the Tm shift relative to glycine control is -0.18% (inactive).
In the case of `COc1ccc(OC)c(-c2csc(-c3cccs3)n2)c1` it was 2.35% (inactive).
As for `Cc1ccc(N/C(N)=N/c2nc(C(F)(F)F)cc(C(F)(F)F)n2)cc1`, the Tm shift relative to glycine control was -6.73% (inactive).
Turning to `O=C(CN1C(=O)CCS(=O)(=O)c2ccccc21)NCc1ccc(F)cc1`, the Tm shift relative to glycine control is -2.05% (inactive).
Consider `CN(CC(=O)Nc1ccc(OC(F)F)cc1)S(=O)(=O)/C=C/c1ccccc1`, for which the Tm shift relative to glycine control was -9.87% (inactive).
On to `Cc1ccc(NC(=O)Nc2cc(-c3ccccc3)nn2C)cc1Cl`, for which the Tm shift relative to glycine control was 47.8% (active).
As to `O=C(Nc1c(Br)cc2c(c1Br)Cc1cc([N+](=O)[O-])ccc1-2)C(Cl)Cl`, the Tm shift relative to glycine control was -1.4% (inactive).
With `O=C(C1CCCN(S(=O)(=O)c2ccccc2)C1)N1CCN(c2ccc(F)cc2)CC1` (centres undefined), the Tm shift relative to glycine control is -0.26% (inactive).
Next, `O=C(NCc1cccs1)c1ccc2c(c1)ncn2C1CCCC1`: -0.09% (inactive); `COc1ccc(C)cc1Nc1n[n+](-c2ccccc2)c(-c2cccc(Cl)c2Cl)s1`: 4.85% (inactive).
On to `CC(=O)c1sc(N)nc1C`, for which the Tm shift relative to glycine control was 2.68% (inactive).
Next, `NC(=O)C[C@@H]1NC(=O)CNC(=O)c2cc([N+](=O)[O-])cc(I)c2NCCC(C(N)=O)NC1=O` (some centres undefined): -1.1% (inactive).
In the case of `Cc1ccc(N2C(=O)CN=C2Nc2nc(C)cc(C)n2)cc1`, the Tm shift relative to glycine control is -1.23% (inactive).
Next, `CCCc1cc(=O)oc2c(C)c(OC(C)C(=O)NCC(O)c3ccccc3)ccc12` (centres undefined): 0% (inactive); `COc1cccc(OC)c1C(=O)Nc1sc2c(c1C(N)=O)CCCC2`: -0.3% (inactive).
In the case of `COc1ccc(NCc2nnc(SCc3ccccc3)n2-c2ccc(OC)cc2)cc1` it was -0.87% (inactive); in that of `c1ccc2cc3c(NCCN4CCOCC4)ccnc3cc2c1`, -8.16% (inactive); in that of `COC(=O)c1ccc(CN(c2ccccc2OC)S(=O)(=O)c2cccs2)o1`, 0% (inactive).
With `Cc1ccc(S(=O)(=O)NCC(=O)Nc2ccc3c(c2)OCCO3)cc1`, the Tm shift relative to glycine control is 0.9% (inactive).
`COc1cccc(CN(C)CC(O)COC(c2ccccc2)c2ccccc2C)c1` (centres undefined): the Tm shift relative to glycine control was -2.39% (inactive).
Next, `CCc1ccc(NC(=O)C(C)OC(=O)/C=C/c2cccc([N+](=O)[O-])c2)cc1` (centres undefined): 0.39% (inactive); `O=C(N/N=C/c1cccc(OCc2ccccc2)c1)c1ccc(Br)o1`: -4.34% (inactive).
In the case of `C(=N\Nc1ccc2ccccc2n1)/c1ccc2c(c1)OCO2`, the Tm shift relative to glycine control is -7.73% (inactive).
With `O=c1[nH]c2cccnc2n(CCNc2ncc(C(F)(F)F)cc2Cl)c1=O`, the Tm shift relative to glycine control was -2.11% (inactive).
`CCOC(=O)c1ccc(-c2ccc(C(=O)Nc3cccnc3)o2)cc1`: the Tm shift relative to glycine control was -18.8% (inactive).
As for `COC(=O)CNC(c1ccccc1Cl)c1cc(Br)ccc1NC(=O)CCN1CCOCC1` (centres undefined), the Tm shift relative to glycine control is -6.58% (inactive).
Regarding `Cc1ccc(NN=C2C(=O)OC(C)(C)OC2=O)c(C)c1`, the Tm shift relative to glycine control was -1.21% (inactive).
As for `COc1ccc(N2CCN(C(=O)c3ccccc3NC(=O)C3=C(C)OCCS3)CC2)cc1`, the Tm shift relative to glycine control is -0.18% (inactive).
Take `O=C(Nc1ccccc1)c1cc2ccccc2[nH]1`: the Tm shift relative to glycine control was 20.5% (active).
For the compound `O=C(CSc1ccccc1)Nc1nnc(/C=C/c2ccccc2)s1`, the Tm shift relative to glycine control was -4.65% (inactive).
Take `Cc1ccc(NC(=O)c2cnc(SCC(=O)NCC3CCCO3)n(C)c2=O)cc1` (centres undefined): the Tm shift relative to glycine control is -0.94% (inactive).
In the case of `CCc1ccnc(NS(=O)(=O)c2ccc3c(c2)OCCO3)c1` it was -2.2% (inactive); in that of `O=C(/C(=C/c1cccc(Cl)c1)c1nc2ccccc2[nH]1)c1ccccc1`, 23% (active).
In the case of `COC(=O)c1ccc(NC(=O)C23CC4CC(C2)CC(n2cnc(Cl)n2)(C4)C3)cc1`, the Tm shift relative to glycine control is -0.61% (inactive).
Next, `NC(=O)C(Cc1ccccc1)NC(=O)C12CC3CC(CC(C3)C1)C2` (centres undefined): 1.38% (inactive); `NC(=O)C1CC(=O)N(c2ccc(OCC(=O)NCc3ccccc3)cc2)C1` (centres undefined): -0.09% (inactive).
For `CCN(C(=O)COC(=O)c1ccc(COc2ccc3c(C)cc(=O)oc3c2)cc1)C1CCS(=O)(=O)C1` (centres undefined), the Tm shift relative to glycine control is 2.72% (inactive).
In the case of `COCCn1c(C)cc(C(=O)CSc2nnc(C3CC3)n2C2CC2)c1C` it was -0.08% (inactive); in that of `COc1ccc(C(=O)COC(=O)COc2ccc(C)c(C)c2)cc1`, 12% (active).
For the compound `O=C(Nc1ccc(OC(F)(F)F)cc1)c1ccc2c(c1)no[n+]2[O-]`, the Tm shift relative to glycine control was -3.76% (inactive).
In the case of `COc1ccc(Cl)cc1C=CC=Nc1ccc(S(N)(=O)=O)cc1` it was -9.77% (inactive); in that of `CCCOc1ccc(NC(=O)CC2C(=O)N(C)C(=S)N2Cc2ccc3c(c2)OCO3)cc1` (centres undefined), 23.2% (active); in that of `O=S(=O)(c1ccc(Cl)cc1)N1CCCN(c2ccc(C(F)(F)F)cn2)CC1`, -4.38% (inactive).
With `CSc1nc2c(c(=O)[nH]1)C(c1cccc(Cl)c1Cl)CC(=O)N2` (centres undefined), the Tm shift relative to glycine control is -1.69% (inactive).
`Cc1ccc(NC(=O)COc2ccc(-n3ccnc3)cc2)cc1Cl`: the Tm shift relative to glycine control was -10.8% (inactive).
Take `CCSc1nnc(SCC(=O)NNC(=O)c2ccccc2F)s1`: the Tm shift relative to glycine control was 0.44% (inactive).
In the case of `COc1cccc(CNS(=O)(=O)c2ccc3c(c2)CC(C)N3C(C)=O)c1` (centres undefined) it was 2.23% (inactive).
Turning to `CCOc1ccccc1NC(=O)Cn1nnc(C(=O)NCc2cccs2)c1N`, the Tm shift relative to glycine control is -0.84% (inactive).
For the compound `Cn1c(Nc2cccc(Cl)c2)nc2ccccc21`, the Tm shift relative to glycine control is 8.46% (inactive).
For the compound `CC1(C)C/C(=C(/C#N)C(N)=O)CCO1`, the Tm shift relative to glycine control was 1.51% (inactive).
Take `CC(NC(=O)Nc1ccccc1)c1ccccc1` (centres undefined): the Tm shift relative to glycine control was -5.71% (inactive).
On to `CCOc1cc(C=NNC(=O)CCCC(=O)NN=Cc2ccc(O)c(OCC)c2)ccc1O`, for which the Tm shift relative to glycine control was 1.26% (inactive).
With `Clc1ccc(Nc2ccc3ccccc3n2)cc1`, the Tm shift relative to glycine control was 45% (active).
As for `CCN(CC)CC(=O)c1c[nH]c2ccc(OC)cc12`, the Tm shift relative to glycine control was -2.92% (inactive).
For `O=C(O)c1ccccc1N=N/C(=N/Nc1cc(S(=O)(=O)O)ccc1O)c1ccccc1`, the Tm shift relative to glycine control is 25.2% (active).
For `Cc1nc(COc2cc3oc(=O)cc(C)c3cc2Cl)cs1`, the Tm shift relative to glycine control is -0.26% (inactive).
